# High-throughput results: PubChem BioAssay, National Center for Advancing Translational Sciences (NCATS)
# Most compounds without a hit are left out; they make up all but 12% or so of the library.
# Sm TGR inh: S. mansoni TGR enzyme inhibition. purified TGR, DTNB reduction, TNB absorbance 405 nm. Potency, µM (doses to about 114 µM), most hits filed as inhibitors. 3% of 360,000 active. AID 485364; active means well fitted inhibition curve with a large enough effect; inconclusive means small, poorly fitted or top-dose-only effect; inactive means no such curve, though single readings can be large or run the other way; further: nearly all actives have a fitted effect of over 60% in size
#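 First, TGR (20 nM dispensed) and NADPH were mixed with compound. Second, a 15 min room-temperature incubation followed. Third, further NADPH and then DTNB were added to start the reaction. Finally, TNB absorbance was monitored kinetically.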
# CHX counter: counter-screen hit for Shiga toxin inhibitors, cycloheximide; cell reporter, cycloheximide protein synthesis inhibition counterscreen; 12% of 300,000 active; AID 2314; max response, %; in the data active means max response mostly above about 13%, no sharp cut-off; inactive means mostly below about 14%; further: read at 38.3 µM for the half of the compounds with a filed dose
# Shiga inhibitor: blocks Shiga toxin action in Vero cells; Vero cells, Shiga toxin protein synthesis inhibition reporter; inhibition, % at 38.7 µM; 9.2% of 290,000 active; AID 2315; in the data active means inhibition mostly above about 28%, no sharp cut-off; inactive means mostly below about 43%
# FMDV antiviral: antivirals against foot and mouth disease virus; FMDV antiviral cell-based qHTS; 1.2% of 410,000 active; Potency, µM (doses to about 57.9 µM), actives largely listed as inhibitors; calls by dose curve; tested in HEK293T cells; further: read-out not given here; nearly all actives have a fitted effect of over 45% in size
# Numbers stand for hits; - = inactive; ? = inconclusive; . = no result given; + = active, no number.
SMILES,Sm TGR inh,CHX counter,Shiga inhibitor,FMDV antiviral
Cc1ccc(SCC(=O)N2CCOCC2)cc1,-,23,35,-
COc1ccc(N2CCN(C(=O)c3cc4c(s3)CCCCC4)CC2)cc1,-,.,.,-
COc1ccccc1NC(=O)c1c(NCc2sccc2C)sc2c1CCCCC2,11µM,.,.,-
CCCC(=O)Nc1ccc(C(=O)n2ccc(C)n2)cc1,-,11,-,-
O=C(CCS(=O)(=O)c1ccccc1)Nc1nccs1,-,-,-,-
Cc1ccc(-n2c(C)nc3cc(Cl)ccc3c2=O)nc1,-,28.2,63.1,-
Cc1ccc(C(=O)N/N=C(/CC(=O)c2cccs2)C(F)(F)F)cc1,-,23,-,-
Cc1[nH]nc(Sc2ccccn2)c1[N+](=O)[O-],-,-,44,-
O=CC(=O)c1ccccc1,-,.,.,-
Cn1nccc1NC(=O)Nc1cccc(Cl)c1,-,-,-,-
O=C(NC(=S)Nc1cccc(O)c1)c1ccco1,7.9µM,54,94,-
O=C(CSc1nnc(NC(=O)c2ccc(F)cc2)s1)NC1CCCC1,-,-,-,-
Cc1ccc2oc(C(=O)NCC3CCOCC3)c(C)c2c1,-,-,59,-
Oc1ccc(-c2nc3ccccc3s2)cc1,-,32.0,-,-
O=C(Nc1ccc2c(c1)OCO2)N1CCN(c2ncccn2)CC1,-,35,83,-
Cc1ccccc1NC(=O)CS(=O)(=O)c1cccc2nsnc12,-,.,.,-
COc1ccccc1NC(=O)Nc1nc2ccc(S(N)(=O)=O)cc2s1,-,67.0,89.1,-
Cc1ccc(/C=C/C(=O)c2c(C)cc(C)[nH]c2=O)cc1,-,-,-,?
CC1CCC/C(=N\NC(=S)NCc2ccccc2)C1 (stereo not given),-,-,-,-
CCOC(=O)c1c(C)oc2ncnc(N3CCN(c4ccccc4F)CC3)c12,-,.,.,32µM
CCOC(=O)N1CCN(C(=O)c2cc(COc3ccc(OC)cc3Cl)on2)CC1,?,70,105,-
Cc1cc(N/N=C/c2ccc(O)cc2O)nc(-n2nc(C)cc2C)n1,-,-,-,?
CC(=O)NCCc1nc2cc(NC(=O)c3ccc(F)cc3)ccc2n1C,-,53.7,44.3,-
CC(C)(C)C(=O)OCc1cc(=O)n2nc(C3CC3)sc2n1,-,.,.,-
CCOc1ccc2nc(N3CCC(C(=O)NCCCN4CCOCC4)CC3)sc2c1,-,37,56,-
SMILES,Sm TGR inh,CHX counter,Shiga inhibitor,FMDV antiviral
Cc1ccc(-n2ncc3c(NC4CCCCC4)ncnc32)cc1C,-,.,.,-
Nc1ccc2c(c1Cl)C(=O)c1ccc(N)c(Cl)c1C2=O,-,33.8,70.0,-
CC(Cc1ccccn1)NC(=O)c1ccc(OC2CCN(Cc3ccccn3)CC2)cc1 (stereo not given),-,38,24,-
Cc1ccc(CN=c2c([N+](=O)[O-])nn(-c3ccc(Cl)cc3)n2O)cc1,-,44,-,-
COC(=O)CCCNC(=O)CCc1nnc(-c2ccc(-c3ccccc3)cc2)o1,.,.,.,-
CCOc1ccc(Nc2c(S(=O)(=O)c3ccccc3)cnc3ccc(CC)cc23)cc1,-,.,.,?
O=c1c2[nH]c3ccc(F)cc3c2nc2n1CCS2,-,-,-,-
COCCNC(=O)c1n[nH]c2ccccc12,-,31,-,-
O=C(O)c1ccccc1C(=O)Nc1ccccc1NC(=O)c1ccccc1C(=O)O,.,.,.,-
O=C(Cn1nnc(-c2cccs2)n1)NCc1cccs1,-,64.8,-,-
COC(=O)c1ccccc1NC(=O)Nc1ccc(Cl)cn1,.,-,-,-
O=C(NCCCCc1ccccc1)c1nn(-c2ccccc2)nc1CO,-,.,.,?
COc1ccc(C2/C=C\CN(CC(C)C)C(Cc3ccccc3)C(=O)N2Cc2ccc(F)cc2)cc1 (stereo not given),.,98.8,126.0,.
N/C(=N\OC(=O)c1ccc(Cl)c(Cl)c1)c1ccccn1,-,19.0,106.8,-
Cc1occc1-c1nnc(SCC(=O)N(C)C)o1,-,32.6,-,-
CC(=O)Nc1nonc1-c1nnc(SCC(=O)Nc2ccc(F)cc2F)n1-c1ccccc1,-,.,.,-
N/C(=N\OC(=O)c1cccc(Br)c1)c1ccccn1,-,65.8,35.9,-
CCNc1ncc2nc(-c3ccccc3)c(=O)n(Cc3cccc(OC)c3)c2n1,.,.,.,-
COc1ccc(-n2ncc(C(=O)Nc3ccc4c(c3)OCO4)c2C2CCN(C(=O)OC(C)(C)C)CC2)cc1,-,.,.,-
N=c1n(CCN2CCOCC2)c2ccccc2n1CC(O)COc1ccccc1 (stereo not given),-,-,-,-
CCc1ccc(OCC(=O)N/N=C\c2ccco2)c([N+](=O)[O-])c1,-,16.4,+,-
S=C(NCc1ccccc1)Nc1ccc2cn[nH]c2c1,40µM,-,-,-
COC(=O)CNC(=O)COC(=O)/C=C/c1ccc(F)cc1,-,-,-,-
Cn1cccc1Cc1nnc(SCC(=O)N2CCCCCC2)n1-c1ccc(F)cc1,?,-,-,-
O=c1[nH]c2ccccc2c2nc3ccccn3c12,-,40,51,-
SMILES,Sm TGR inh,CHX counter,Shiga inhibitor,FMDV antiviral
Cc1cc(C)n2nc(C(=O)N/N=C/c3cccc(Cl)c3)nc2n1,-,9.4,-,-
O=C(NC1=NCCS1)c1ccccc1,-,-,-,-
CCOC(=O)c1c(C)nc2c(c1-c1cc(OC)ccc1OC)C(=O)c1ccccc1-2,-,-,-,-
COc1ccccc1N1CCN(C(=O)C2CCCN(S(=O)(=O)c3ccc4c(c3)CCCN4C(C)=O)C2)CC1 (stereo not given),-,-,-,28µM
O=S(=O)(c1cccc(S(=O)(=O)N2CCOCC2)c1)N1CCCCC1,-,-,-,-
Cc1ccc(NC(=O)CN2CCCCCC2)cc1[N+](=O)[O-],-,41.8,102.8,-
CN(C)C1CCN(CCCOc2ccc(-c3ccc(C#N)cc3)cc2)C1 (stereo not given),.,30.7,-,.
Cc1ccc(CNC(=O)c2ccc(Cn3c(SCc4ccc(F)cc4)nc4cccnc43)cc2)o1,?,.,.,-
CC(=O)Nc1c(-c2ccc3ccccc3c2)nc2ccccn12,-,20.6,103.5,-
CC(C)c1ccc(OCc2nnc(SCC(=O)N3CCCCC3)o2)cc1,-,32,-,-
O=c1c2ccccc2nc(COc2ccccc2)n1/N=C/c1ccc(O)cc1O,-,16.0,93.9,-
COc1ccc2ncc3c(-c4ccc(C)c(C)c4)nn(CC(=O)Nc4ccccc4)c3c2c1,-,.,.,-
O=C(Nc1ncc(Cc2ccccc2)s1)C1=NCCN1,-,-,58.0,-
COC(=O)N/N=C/C1=CCC2CC1C2(C)C (stereo not given),-,-,-,-
Cc1ccc(S(=O)(=O)N2CCN(C(=O)c3c(C)nn(-c4ccccc4)c3Cl)CC2)cc1,-,-,-,.
CC(C)c1nc2cc(C(=O)N(C)C3CCOCC3)ccc2o1,-,36.5,42.2,-
Cc1nc(Cl)sc1C(=O)Nc1cccc(Cl)c1,-,31,.,-
COc1nsnc1NS(=O)(=O)c1ccc(NC(=S)NC(=O)c2cccnc2)cc1,.,-,-,-
Cc1cc(Nc2cccc(Cl)c2)nc2ccc(NC(=O)c3cncc(Br)c3)cc12,?,.,.,-
